# According to PubChem BioAssay AID686928 (Broad Institute, 2013):
# Potency and affinity values are given separately. Calls of active or inactive are those of the source. A call without a number means that no potency is given here. No rule for the calls is given here.
# Assay: human cervical cancer cell viability loss – 24 h, plate reader, dry powder, cytotoxicity control, dose response (AID 686928)
row,Compound,outcome
1,CCCCCCCCCC(=O)C(O)CC (configuration not stated),inactive
2,CCn1nnnc1N,inactive
